# Laboratory results from PubChem BioAssay (Tox21).
# Inconclusive results are not listed. Unmarked numbers belong to inactive results. Activity calls are given as the source filed them. The call rests on the fitted dose curve; in most records, active means well fitted cell-killing curve with a large enough effect in the repeat runs; inconclusive means weak or mixed curves, or effect the other way; inactive means flat fitted curve, though single readings scatter.
# Test: qHTS assay to identify small molecule agonists of the TGF-beta/Smad signaling pathway - cell viability counter screen (AID 1346829); further: top concentration of the series differs between compounds; nearly all actives have a fitted effect of over 45% in size
# Conditions: SBE-bla HEK293T viability, CellTiter-Glo luminescence, 5 h; series mostly up to 76.8 µM; activity change, negative = cytotoxicity: at the top concentration
# Excerpt: National Center for Advancing Translational Sciences [NCATS]
# NIH Chemical Genomics Center [NCGC]
# U.S. Environmental Protection Agency [EPA]
# National Institutes of Environmental Health Sciences [NIEHS]
# National Toxicology Program [NTP]
# U.S. Food and Drug Administration [FDA]
# Transforming growth factor beta (TGF-beta) superfamily consists of a large number of structurally related dimeric proteins that act as hormones or local mediators in regulating a wide range of biological functions. This superfamily includes TGF-betas themselves, the bone morphogenetic proteins (BMPs) and the activins. These ligands induce oligomerization of serine/threonine receptor kinases and phosphorylate the cytoplasmic signaling molecules of Smad protein family. CellSensor SBE-bla HEK 293T cell line (Life Technologies, Carlsbad, CA), responsive to TGF-beta was used to screen Tox21 10K compound library for identification of agonists/antagonists of the Smad signaling pathway. This cell line contains a beta-lactamase reporter gene under control of the Smad binding element (SBE) stably integrated into HEK 293T cells. Also cytotoxicity of the compounds was tested in parallel by measuring the cell viability using CellTiter-Glo assay system in the same wells.
# Tox21 Assay Protocol Summary:
# SBE-bla HEK 293T cells were dispensed at 4,000/well in 6 uL of assay medium into black wall/clear-bottom 1536-well plates using a Multidrop Combi (ThermoFisher Scientific, Waltham, MA) dispenser. After the assay plates were incubated at 37 C and 5% CO2 for an overnight, 23 nL of compounds dissolved in DMSO, positive controls or DMSO only was transferred to the assay plate by a Pintool station (Kalypsys, San Diego, CA). The assay plates were incubated at 37 C and 5% CO2 for 5 hr. One uL of LiveBLAzer B/G FRET substrate (Life Technologies) was added using a Flying Reagent Dispenser (FRD, Aurora Discovery, San Diego, CA) and the plates were incubated at room temperature for 2 hr. Fluorescence intensity (405 nm excitation, 460 nm and 530 nm emissions) was measured using an Envision plate reader (PerkinElmer, Shelton, CT). For cytotoxicity read, 4 uL of CellTiter-Glo reagent (Promega Corporation, Madison, WI) was added to each well of the assay plates using FRD. After 30min incubation at room temperature, the luminescence intensity was measured using ViewLux plate reader (PerkinElmer).
# On the % scale 0 is the no-effect control and ±100 the full control effect.
Compound,Potency,"activity change, negative = cytotoxicity"
O=C(O)COc1cc(Cl)c(Cl)cc1Cl,inactive,–
NC(=O)CF,–,-0.659%
OCCCl,–,12.9%
O=C(Cc1ccccc1)OCCc1ccccc1,–,0.754%
CCCCC(CC)CO[N+](=O)[O-] (stereo not given),–,-3.24%
N#CC(C#N)=Cc1ccc(O)c(O)c1,–,-0.966% [at 35.3 µM]
CCCC(C)(COC(N)=O)COC(=O)NC(C)C (stereo not given),inactive,–
COc1ccc2c(c1OC)C(=O)O[C@H]2[C@@H]1c2cc3c(cc2CCN1C)OCO3,–,-7.89% [at 35.3 µM]
C[C@]12C=CC3=C4CCC(=O)C=C4CC[C@H]3[C@@H]1CC[C@@H]2O,inactive,–
CC[N+]1(C)CCCC(OC(=O)C(O)(c2ccccc2)c2ccccc2)C1 (stereo not given),–,-2.26% [at 35.3 µM]
NC(=S)c1c(Cl)cccc1Cl,–,-14.7%
CCCCC1C(=O)NC(=O)N(C2CCCCC2)C1=O (stereo not given),–,-1.88% [at 35.3 µM]
CCCBr,–,-7.99%
CCCCCl,–,10.3%
CN[C@@H](C)[C@H](O)c1ccccc1,–,11.8% [at 35.3 µM]
O=C=NC1CCCCC1,–,4.09%
CC1(C)CC(=O)CC(C)(C)N1[O],–,4.09%
COc1ccccc1N1CCNCC1,–,0.881% [at 35.3 µM]
CC(Cc1ccccc1)NCc1ccccc1Cl (stereo not given),–,-6.8% [at 35.3 µM]
CN1CC[C@]23c4c5ccc(O)c4O[C@H]2[C@@H](O)C=C[C@H]3[C@H]1C5,–,-2.21%

Compound,Potency,"activity change, negative = cytotoxicity"
O=C(O)C(F)(F)C(F)(F)C(F)(F)C(F)(F)C(F)(F)F,–,18.3%
O=C(O)CCCOc1ccc(Cl)cc1Cl,inactive,–
CCCCCBr,–,0.719%
C[C@H]1O[C@H](OC2[C@@H](O)[C@@H](O)C(O)[C@H](O)[C@H]2O)[C@@H](N)C[C@@H]1N=C(N)C(=O)O (stereo not given in full),–,7.44%
O=C1CC[C@@]2(O)[C@H]3Cc4ccc(O)c5c4[C@@]2(CCN3CC2CC2)[C@H]1O5,–,-14.4% [at 35.3 µM]
CC(=O)OC(c1ccccc1)C(Cl)(Cl)Cl (stereo not given),–,-10.4%
CCCCCCCCCCCCCCCl,–,0.562%
COc1ccc(C(=O)c2c(C)n(CCN3CCOCC3)c3ccccc23)cc1,–,0.261% [at 35.3 µM]
Cc1ccc2c(C)cccc2c1,–,-2.44%
O=C1NC(=O)C(=O)C(=O)N1,–,-1.97%
CC(C)(C#N)C(C)(C)C#N,–,0.661%
O=C(NCNC(=O)NC1C(=O)NC(=O)N1CO)NC1C(=O)NC(=O)N1CO (stereo not given),–,-0.777%
C[C@H](N)[C@H](O)c1ccc(O)c(O)c1,–,3.02% [at 35.3 µM]
CON(C)C(=O)Nc1ccc(Cl)cc1,–,-4.02%
O=C1c2ccccc2C(=O)N1SC(Cl)(Cl)Cl,inactive,–
CCC1(C2=NCCN2)Cc2ccccc2O1 (stereo not given),–,2.66% [at 35.3 µM]
C[N+](C)(C)CCOC(=O)C(O)(c1ccccc1)c1ccccc1,–,13.5% [at 35.3 µM]
CCSCc1ccccc1OC(=O)NC,–,2.52%
COc1cc(CC#N)cc(OC)c1OC,–,1.39% [at 35.3 µM]
CCCC1CCCCN1 (stereo not given),–,1.03% [at 35.3 µM]
